Screening results (PubChem BioAssay)
Rows were chosen to be rich in hits. Some 19% of all compounds tested hit in one or more screens of this group.
Giardia kill: Giardia lamblia killing; Giardia lamblia trophozoite viability; activity change, % at 7.66 µM, hits read low; 340,000 tested, 0.15% active; in the data active means activity change below about -80%; inconclusive means between about -30% and that limit;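 further: parasites exposed to compound for two days anaerobically before the ATP read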
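Each well holds 100 Giardia trophozoites and compound. After two days (48 hrs) at 37 deg C in anaerobic conditions, ATP is quantified by luminescence.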
IL1B secr inh: inflammasome signaling inhibition, IL-1 beta readout. THP-1 LPS/ATP IL-1B secretion, AlphaLISA, 16 h; stronger effect = lower value. activity change, % at 57.5 µM. 360,000 tested, 4.7% active. AID 743279; in the data active means activity change below about -50%; inconclusive means mostly about -30% to -49%
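Secreted IL-1B measured by AlphaLISA bead assay after 16 h compound exposure of THP-1 cells; compounds (final up to 57.5 uM) added 1 h before LPS (250 ng/mL) and ATP (1.25 mM) stimulation; lower signal means less secretion.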
TDP1 cell noCPT: qHTS for Inhibitors of human tyrosyl-DNA phosphodiesterase 1 (TDP1): qHTS in cells in absence of CPT | DT40 Tdp1-/- hTDP1 cells, no CPT, ATP luminescence, 48 h | Potency, µM (titrated, usually from 46.2 µM), for inactives: top-dose activity change, negative = growth inhibition, actives largely listed as inhibitors | 420,000 tested, 15% active | AID 686978, 2013; further: potency means the concentration at half of the fitted maximal effect; nearly all actives have a fitted effect of over 55% in size
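Growth of hTDP1-complemented DT40 Tdp1-knockout cells is measured by ATP luminescence after at least 48 hr compound exposure at 37 °C, with DMSO substituting for the 20 nM CPT used in the parallel screen.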
TDP1 cell CPT: DT40-hTDP1 cell growth loss with CPT; chicken DT40 Tdp1-/-;hTDP1 cells + 20 nM CPT, ATP luminescence, 48 h; Potency, µM (highest dose often 46.2 µM), inactives show top-dose activity change, negative = growth inhibition, most hits filed as inhibitors; 420,000 tested, 12% active; AID 686979; further: potency means the concentration at half of the fitted maximal effect; nearly all actives have a fitted effect of over 55% in size
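Cell growth measured by CellTiter-Glo luminescence after a minimum 48 h, 37 C compound exposure with 20 nM CPT in Tdp1-knockout DT40 cells stably expressing hTDP1, seeded 400/well; qHTS titration format.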
ELG1 repair inh: inhibitors of ELG1-dependent DNA repair in HEK293T cells | HEK293T ELG1-luciferase reporter, luminescence, 16 h; DNA damage induced by 5-fluorouridine | Potency, µM (doses to about 46.1 µM), without a hit: at the highest dose activity change, negative = inhibition, most hits filed as inhibitors | 330,000 tested, 2.3% active; further: potency means the concentration at half of the fitted maximal effect; nearly all actives have a fitted effect of over 55% in size
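Quantitative HTS, concentration-response format. 2,000 cells/well co-treated with 5-fluorouridine and compound, 16 hr in 5% CO2 at 37 °C; ONE-Glo luminescence read after 30 min.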
TDP1 inh: inhibitors of human tyrosyl-DNA phosphodiesterase TDP1 | recombinant TDP1, AlphaScreen DNA substrate cleavage | 350,000 tested, 0.28% active | Potency, µM (highest dose often 130 µM), for the others: top-dose activity change, negative = inhibition, most hits filed as inhibitors; further: potency means the concentration at half of the fitted maximal effect; nearly all actives have a fitted effect of over 40% in size
Target sequence (Q9NUW8 whole entry, looked up): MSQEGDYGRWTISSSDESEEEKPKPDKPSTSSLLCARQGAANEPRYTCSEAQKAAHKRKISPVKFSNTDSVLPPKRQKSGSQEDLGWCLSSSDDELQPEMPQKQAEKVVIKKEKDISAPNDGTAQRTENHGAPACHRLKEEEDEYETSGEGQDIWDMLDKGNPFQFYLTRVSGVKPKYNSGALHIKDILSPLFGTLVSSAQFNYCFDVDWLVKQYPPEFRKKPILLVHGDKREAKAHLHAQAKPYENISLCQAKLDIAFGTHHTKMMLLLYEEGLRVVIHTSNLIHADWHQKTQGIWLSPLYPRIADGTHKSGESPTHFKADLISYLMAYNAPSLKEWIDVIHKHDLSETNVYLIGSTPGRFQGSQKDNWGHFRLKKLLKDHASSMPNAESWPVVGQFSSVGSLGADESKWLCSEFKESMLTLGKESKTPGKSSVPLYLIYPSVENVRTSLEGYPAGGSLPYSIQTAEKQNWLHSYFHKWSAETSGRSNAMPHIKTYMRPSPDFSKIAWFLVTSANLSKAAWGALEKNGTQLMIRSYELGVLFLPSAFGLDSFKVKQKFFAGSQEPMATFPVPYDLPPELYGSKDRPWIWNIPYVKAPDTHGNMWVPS
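Recombinant human Tdp1 (E. coli-expressed, 1 nM final) preincubated with compounds 15 min at room temperature, then 5'-biotin/3'-phosphotyrosine-FITC DNA substrate (15 nM final) added for 5 min. AlphaScreen beads (10 ug/ml final) added 10 min; cleavage lowers signal.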
An asterisk follows results filed as active; ? = inconclusive; · = no result shown; [ ] = dose if it differs, or a comment. Unless noted, the call rests on the fitted dose curve; in most records, active means well fitted curve in the direction sought with a large enough effect; inconclusive means small, poorly fitted or top-dose-only effect, or another doubt; inactive means no such curve, though single readings can be large; an effect the other way counts as inactive or inconclusive. On the % scale 0 is the no-effect control and ±100 the full control effect.

SMILES	Giardia kill	IL1B secr inh	TDP1 cell noCPT	TDP1 cell CPT	ELG1 repair inh	TDP1 inh
CC1CCCC(C)N1C(=O)CSc1nnc(COc2ccccc2)n1-c1ccccc1 (stereo unspecified)	-13	-22	21µM*	?	-18%	4%
CC1=NNC(=O)C(CC(=O)Nc2ccc(Cl)c(Cl)c2)C1 (stereo unspecified)	0	-5	-27%	1%	21%	-1%
COc1cccc(C2/C(=C(\O)c3ccc4c(c3)OCCO4)C(=O)C(=O)N2CCCN2CCOCC2)c1OC (stereo unspecified)	5	6	19%	-3%	9%	5%
O=C(CN1CCOCC1)Nc1scc(-c2ccccc2)c1C(=O)N1CCOCC1	-19	10	-10%	16%	0%	4%
COc1cc(C(C)=O)ccc1OCC(=O)N1CCc2ccccc2C1	23	-13	-11%	7%	15%	3%
CC(=O)N1CCCc2cc(S(=O)(=O)N3CCCC(C(=O)Nc4ccc(F)cc4F)C3)ccc21 (stereo unspecified)	·	·	21µM*	?	·	3%
Cc1ccc(-c2nnc(SCc3ccccc3C#N)o2)cc1	·	·	?	-27%	·	2%
CCSc1ncc(Cl)c(C(=O)Nc2ccc(S(=O)(=O)Nc3onc(C)c3C)cc2)n1	1	16	0%	-24%	15%	2%
NS(=O)(=O)c1ccc(NC2=CC(c3ccc([N+](=O)[O-])cc3)N(c3ccc(S(N)(=O)=O)cc3)C2=O)cc1 (stereo unspecified)	1	5	9%	-2%	24%	3%
O=C(C1CCN(S(=O)(=O)c2cccc3nsnc23)CC1)N1CCc2ccccc2C1	-7	-63*	?	?	?	4%
CC#CCN1c2ccccc2[C@]23C[C@@H](C(=O)OC)N(S(=O)(=O)CCCC)C2=NC(C(=O)OC)=C(C(=O)OC)[C@H]13	·	·	·	·	·	16%[12.3 µM]
CCOC(=O)c1c(N)n(-c2ccc(C)c(Cl)c2)c2nc3ccccc3nc12	·	·	·	·	·	1%
CC(C)c1nc(SCC(=O)Nc2cccc(C(F)(F)F)c2)c2c(=O)n(C)c(=O)n(C)c2n1	-20	0	3.7µM*	4.6µM*	?	-3%
CCc1cc(=O)oc2c3c(cc(OCC(=O)Nc4cccnc4)c12)OC(C)(C)CC3	-6	?	15µM*	?	?	·
Cc1cccc(Nc2nnc(-c3ccc(C)c(S(=O)(=O)N4CCCCC4)c3)c3ccccc23)c1	·	·	?	?	·	-2%[12.3 µM]
CC(C)(C)Cc1c(-c2ccco2)nc2ccc(Cl)cn12	·	34	-85%	26µM*	·	·
CCc1cnc2c(c1SCc1ccccc1C)c(=O)n(C)c(=O)n2C	·	·	?	-25%	·	5%
CCOC(=O)Cn1nc(C)cc1NC(=O)c1ccncc1	2	15	1%	-2%	-6%	3%
Cc1ccc(CCN2CC(C(=O)NC(C)C)CC2=O)cc1 (stereo unspecified)	-20	5	0%	13%	8%	·
Cc1ccc(F)cc1NC(=O)/C=C/c1ccc(S(=O)(=O)N2CCOCC2)cc1	-5	-24	?	?	23µM*	2%
C[C@H](CO)N1C[C@H](C)[C@H](CN(C)S(=O)(=O)c2cccc(F)c2)Oc2ncc(-c3cccc(C(=O)N(C)C)c3)cc2C1=O	·	-8	-3%	17%	·	·
O=C(c1ccccc1)N1CCN(C(=O)c2nn3c(C(F)(F)F)cc(-c4ccco4)nc3c2Br)CC1	2	-65*	?	?	?	16%[0.0935 µM]
CCCOc1ccc(C(=O)CCNC(Cc2c[nH]c3ccccc23)C(=O)O)cc1 (stereo unspecified)	-2	-9	7.3µM*	4.6µM*	15%	·
Cc1[nH]c2ccccc2c1C(c1ccncc1)N1CCN(c2ccccn2)CC1 (stereo unspecified)	-19	48	?	?	17%	8%
CCC(C(=O)Nc1ccccc1C(=O)OC)n1c(C)c2cnn(-c3ccccc3)c(=O)c2c1C (stereo unspecified)	·	·	?	26µM*	·	8%
COC(=O)c1ccccc1NC(=O)COC(=O)c1ccccc1N=Nc1ccc(N(C)C)cc1	-29	0	16µM*	16µM*	?	11%
